Inconclusive results are not listed. The source made the active and inactive calls. Calls come from the whole dose curve; as a rule, active = well fitted cell-killing curve with a large enough effect in the repeat runs; inconclusive = weak or mixed curves, or effect the other way; inactive = flat fitted curve, though single readings scatter.
Assay: qHTS assay to identify small molecule antagonists of the retinoid acid receptor (RAR) signaling pathway - cell viability counter screen (AID 1159551); note: nearly all actives have a fitted effect of over 35% in size
Conditions: C3RL4 cells viability, ATP luminescence (CellTiter-Glo), 6 h; series mostly up to 92.4 µM
Source text: U.S. Tox21 Program National Center for Advancing Translational Sciences [NCATS] NIH Chemical Genomics Center [NCGC] U.S. Environmental Protection Agency [EPA] National Institutes of Environmental Health Sciences [NIEHS] National Toxicology Program [NTP] U.S. Food and Drug Administration [FDA] Tox21 Assay Overview: All-trans Retinoic acid (atRA) is the potent natural metabolite of retinol and plays an important role in normal embryonic development and maintenance of cellular phenotype in adult animals. atRA is the activating ligand for the retinoic acid receptors (RARs) which form heterodimers with retinoid X receptors (RXRs) on the retinoic acid response element (RARE). Through activation of the RAR/RXRs nuclear receptors, atRA regulates the transcription of a large number of protein-coding genes and regulatory RNAs. Intracellular levels of atRA are controlled by the retinol signaling pathway (RSP) that regulates the biosynthesis and catabolism of atRA to maintain physiological levels. Chemicals that interfere with the RSP can cause abnormal intracellular levels of atRA and therefore are potential developmental toxicants. To assess compounds for the potential adverse effect on embryonic development through interfering with retinol signaling, a cell-based RARE luciferase reporter gene assay was used. C3RL4 cell line (OARSA/CFSAN/FDA, Laurel, MD) was used to screen Tox21 10K compound library for identifying inhibitors of the RSP. Also cytotoxicity was assessed by determining the viability of cells based on the quantitation of ATP.
Tox21 Assay Protocol Summary: C3RL4 cells were seeded at 1,000/well in 4 uL of assay medium into white solid 1,536-well tissue culture plates (Greiner Bio-One North America Inc. Monroe, NC) using a Multidrop Combi (Thermo Scientific, Waltham, MA) dispenser. After incubation at 37 C and 5% CO2 for an overnight, 23 nL of compounds dissolved in DMSO, positive control or DMSO only were transferred by a Pintool station (Kalypsys, San Diego, CA). One ul of 1 uM (final concentration) of Retinol was added right after the compound addition by using a Flying Reagent Dispenser (FRD) (Aurora Discovery, San Diego, CA). After 6 hr incubation at 37 C and 5% CO2, 5 uL of CellTiter-Glo reagent (Promega Corporation, Madison, WI) was added to each assay plate using an FRD. Luminescence was quantified on a ViewLux plate reader (PerkinElmer, Waltham, MA) after 30 min incubation at room temperature.
% is set by controls: 0 for no effect and ±100 for the full control effect.

Row | Compound | outcome | activity change, negative = cytotoxicity
1 | CN(C)c1cc(NC(=O)CNC(C)(C)C)c(O)c2c1C[C@H]1C[C@H]3[C@H](N(C)C)C(=O)C(C(N)=O)=C(O)[C@@]3(O)C(=O)C1=C2O | inactive | 
2 | COC(=O)/C=C(\C)CCC=C(C)C | inactive | 
3 | N=C(N)N1CCc2ccccc2C1 |  | -0.951% [at 8.39 µM] (inactive)
4 | CCCCCCCCCCCCCCCCN(C)C |  | 0.211% [at 8.39 µM] (inactive)
5 | CCOCCOCCOC(C)=O | inactive | 
6 | CCCC(C)C(O)CC (stereo not given) | inactive | 
7 | CC1(C)CC(N)CC(C)(C)N1 | inactive | 
8 | C/C=C(\C)C=O | inactive | 
9 | COc1ccc2cc(CCC(C)=O)ccc2c1 | inactive | 
10 | CC(C)C(=O)Nc1cccc(C2CN3CCSC3=N2)c1 (stereo not given) | inactive | 
11 | CNC(C)=O | inactive | 
12 | COc1ccccc1N1CCN(CC(O)COc2cc(OC)c(OC)c(OC)c2)CC1 (stereo not given) | inactive | 
13 | C/C(Cl)=C/CCl | inactive | 
14 | CCCCN=C(N)N=C(N)N | inactive | 
15 | CCOC(=O)c1ccc(N(C)C)cc1 | inactive | 
16 | COC(=O)c1ccc(NC(C)=O)cc1OC | inactive | 
17 | CC[N+](C)(CC)CC | inactive | 
18 | N#Cc1ccccc1C#N | inactive | 
19 | CCC(=O)OCCOc1ccccc1 | inactive | 
20 | CC12CCCC=C1C(=O)OC2=O (stereo not given) | inactive | 

Row | Compound | outcome | activity change, negative = cytotoxicity
21 | C[C@H]1COc2c(C3(N)CC3)c(F)cc3c(=O)c(C(=O)O)cn1c23 | inactive | 
22 | Nc1nc(Cl)cc(Cl)n1 | inactive | 
23 | CC(C)(O)c1ccc(C(C)(C)O)cc1 | inactive | 
24 | CCCCCCCCCCCC(C)=O | inactive | 
25 | C/C=C(\C)C(=O)OC/C=C(\C)CCC=C(C)C | inactive | 
26 | CC(C)OC(=O)C(C(=O)OC(C)C)=C1SC=CS1 | inactive | 
27 | CCCc1ccc(O)c(OC)c1 | inactive | 
28 | C=CCON/C(CCC)=C1\C(=O)CC(C)(C)C(C(=O)OC)=C1O | inactive | 
29 | N[C@H]1C(O)O[C@H](CO)[C@@H](O)[C@@H]1O (stereo not given in full) | inactive | 
30 | c1coc(Cn2cccc2)c1 | inactive | 
31 | CC(C)=CCC/C(C)=C\C#N | inactive | 
32 | COC(=O)C(c1ccccc1Cl)N1CCc2sccc2C1 (stereo not given) | inactive | 
33 | C=CCn1cc[n+](C)c1 | inactive | 
34 | Cc1ccccc1OCC(=O)O | inactive | 
35 | O=Cc1ccc(C(=O)O)cc1 | inactive | 
36 | CCCC(=O)C(CC)Sc1ccoc1C (stereo not given) | inactive | 
37 | CCCCC(O)/C=C(C)/C=C/C=C/C(=O)N1CCCC1=O (stereo not given) | inactive | 
38 | CCOC(=O)[C@H](CCc1ccccc1)N[C@H]1CS[C@H](c2cccs2)CN(CC(=O)O)C1=O | inactive | 
39 | C=C(C)C(=O)OCCOC1CC2CC1C1C=CCC21 (stereo not given) | inactive | 
40 | CCCCCCCCCCCCCCCC(=O)OC |  | 3.42% [at 19 µM] (inactive)

Source: PubChem BioAssay (Tox21)
